Laboratory results from PubChem BioAssay (NCI).
The panel holds about 83,000 compounds, 20% with a hit somewhere; the sample as a whole holds those more often.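 Note: values are percent growth. 100 is the growth of untreated cells, values between 100 and 0 indicate rising inhibition; between -100 and 0 indicates cell death.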 A number with no mark means an inactive call. Active and inactive are the calls of the source.

Tested on: UO-31 renal
Assay: NCI-60 one-dose screen, 48 h (100 = growth as untreated, 0 = no growth, -100 = all killed)
Details: 10 µM unless noted
Description: Growth inhibition of the UO-31 human tumor cell line is measured as a screen for anti-cancer activity. Cells are grown in 96 well plates and exposed to the test compound for 48 hours. Compounds are tested at a single concentration, which is 10^-5 M for most compounds. The reported endpoint is percent growth (GI% or GIPRCNT), where numbers from 0 - 100% represent growth inhibition, and numbers from -100% - 0 represent cell death. For example, a value of 40 represents 60% growth inhibition. A value of 0 means no net growth occurred over the course of the experiment. A value of -40 indicates 40% of cells at the beginning of the experiment died by the end of the experiment. A value of -100 means all cells are dead at the end of the experiment.
NCI-60 Human Tumor Cell Lines Screen was performed using the standard one-dose NCI protocol, which is described in more detail at https://dtp.cancer.gov/discovery_development/nci-60/default.htm.
Compounds with GIPRCNT values below 10 were considered active. Activity score was based on GIPRCNT using the following formula: […]
Score is 0 for GIPRCNT values of 100 or above, 50 for GIPRCNT values of 0, and 100 for GIPRCNT values of -100.

SMILES | growth
C=C1CCC2C(C)(COC(=O)CC)C(OC(=O)CC)CCC2(C)C1C/C=C1/C(=O)OCC1OC(=O)CC (stereo not given) | -72.2% (active)
Cc1[nH]ccc2cc3nc4ccccc4c3cc12 | 8.89% (active)
CC(=O)Nc1cc(C(c2ccccc2)c2ccccc2)cc(C(c2ccccc2)c2ccccc2)c1C | 49.3%
O=C1C=CC(=O)N1c1ccccc1N1C(=O)C=CC1=O | 79.4%
Cc1cc2ccccn2c1C(=O)c1ccc(C(=O)c2ccccc2)cc1 | 62.5%
COc1cc(OC)c2c(c1Cl)O[C@]1(C2=O)C(OCc2ccccc2)=CC(=O)C[C@H]1C | 9% (active)
COc1cc(NC(C)CCCN)c2nc(C)ccc2c1Oc1ccc(F)cc1 (stereo not given) | 45.4%
CC1CC=CCC1C1OCC(C)(C)CO1 (stereo not given) | 97.7%
c1ccc2nc(N/N=C3\CCCCC3C3CCCCC3)ccc2c1 (stereo not given) | 60.9%
COc1cccc(C=Nc2cc(C(C)C)c(O)cc2C)c1O | 72.4%
Cc1cc(C(=O)Nc2ccc3cc(CN4CCOCC4)ccc3n2)c(C)n1-c1ccccc1 | 53.3%
C[C@@H]1[C@H]2[C@H](C=C3[C@@H]4CC[C@H]5Cc6nc7c(nc6C[C@]5(C)[C@H]4C[C@@H](O)[C@@]32C)C[C@@H]2CC[C@H]3C4=C[C@@H]5O[C@@]6(CC[C@](C)(CO)O6)[C@@H](C)[C@@]5(O)[C@@]4(C)[C@H](O)C[C@@H]3[C@@]2(C)C7)O[C@]12CCC(C)(C)O2 | -6.3% (active)
O=C1OC(Oc2ccccc2)(c2ccccc2)c2ccccc21 (stereo not given) | 102%
C[C@@H]1C[C@@H]([C@@H](CC2CC(=O)NC(=O)C2)OC(=O)CC(=O)c2ccccc2)C(=O)[C@@H](C)C1 | -10.2% (active)
Cc1ccc(-c2c3c(N)nc(-c4ccncc4)nc3nc3c2c(C)nn3-c2ccccc2)cc1 | 93.4%
O=C(COc1cccc(/C=C2\Oc3ccc4ccccc4c3C2=O)c1)c1ccc([N+](=O)[O-])cc1 | -41.6% (active)
CCC(=O)Nc1cc2c(cc1Cl)-c1ccccc1C2 | 42.5%
COc1cc(/C=C/c2cc(/C=C/c3ccc(O)c(OC)c3)n(C(=O)Cc3ccccc3)n2)ccc1O | -9.97% (active)
CSc1nc(-c2ccc(O)cc2O)c2c(=O)[nH]c(Nc3ccc(S(=O)(=O)Nc4nc(C)cc(C)n4)cc3)nc2n1 | 112%
O=C1c2cccc(NCCN=Cc3ccccc3O)c2C(=O)c2c(NCCN=Cc3ccccc3O)cccc21 | -4.5% (active)

SMILES | growth
FC(F)(F)c1cc(-c2nnc3n2N=C(N2CCCC2)CS3)cc(C(F)(F)F)c1 | 48.8%
O=C(COc1cccc(/C=C2\Oc3ccc4ccccc4c3C2=O)c1)c1ccc(Cl)cc1 | -7.73% (active)
COc1ccc2ncccc2c1Cc1c(OC)ccc2ncccc12 | 55.6%
Clc1ccc2nc(CI)c(CI)nc2c1 | -31.8% (active)
CCN(CC)c1ccc(C(=C2C=CC(=[N+](CC)Cc3cccc(S(=O)(=O)O)c3)C=C2)c2ccc(N(CC)Cc3cccc(S(=O)(=O)O)c3)cc2)cc1 | 45.4%
O=C(Nc1nc(-c2ccc(Cl)cc2)cs1)c1cc(-c2ccc(Br)cc2)nc2ccc(Cl)cc12 | 34.7%
[N-]=[N+]=NCc1ncc(-c2ccc(C(F)(F)F)cc2)c(NC2CCCCCC2)n1 | 50% [50 µM]
C=C1CC[C@@H]2[C@](C)(COC(C)=O)[C@H](OC(C)=O)CC[C@@]2(C)[C@@H]1CC(NCc1ccccc1)C1=CCOC1=O (stereo not given in full) | 29.1%
COc1ccc(Oc2ccccc2NC(=O)CNC(=O)c2cccc3ccccc23)cc1 | 42.4% [5 µM]
CCCCOP(=O)(OCCCC)C(C(=O)OCC)C(CC(=O)OCC)C(=O)OCC (stereo not given) | 91.9%
COc1cnc2c(c1)C(=O)c1c-2n(CCCN2CCOCC2)c(=O)c2cc(F)ccc12 | -47.2% (active)
CCCCCc1c(C)[nH]c(/C=C2\N=C(c3ccc[nH]3)C=C2Oc2ccc(Cl)cc2)c1C | -53% [100 µM] (active)
COc1ccc2c(c1)C(=Nc1cc(OC)c(OC)c(OC)c1)C(=O)N2 | 46.9%
N/C(=N\C(N)=N\c1nc2ccccc2s1)c1ccnc(Cl)c1 | 56.5%
CN1CCN(CCCOc2ccc3ncnc(Nc4ccc(OCc5cccc(F)c5)c(Cl)c4)c3c2)CC1 | -4.76% (active)
COc1ccc2nc(N/N=C(\C)c3ccccn3)cc(C)c2c1 | -31% (active)
CCN(CC)c1ccc(/C=C/C(=O)c2cccc(NS(C)(=O)=O)c2)cc1 | 37.2%
COc1cc2c(cc1OC)C(CC1(O)CCCCC1)N(S(=O)(=O)c1ccc(C)cc1)CC2 (stereo not given) | 25.8% [100 µM]
COc1c(O)cc2c(c1CC=C(C)C)OC(=O)c1c(cc(O)c(CC=C(C)C)c1O)O2 | 45.1%
CC1CN(CC(O)c2ccc(Br)cc2)CCO1 (stereo not given) | 85.4%
